FMDV Renilla: antivirals against foot and mouth disease virus replicon; FMDV replicon cells, Renilla luciferase signal; Potency, µM (top dose mostly 57.5 µM), for inactives: top-dose activity change, negative = inhibition, hits mostly inhibitors; 120,000 tested, 0.32% active; note: nearly all actives have a fitted effect of over 55% in size
FMDV antiviral: antivirals against foot and mouth disease virus; FMDV antiviral cell assay, firefly luciferase signal; Potency, µM (doses to about 57.5 µM), for inactives: top-dose activity change, negative = inhibition, usual class: inhibitors; 120,000 tested, 0.23% active; AID 1745856; note: nearly all actives have a fitted effect of over 60% in size
* = called active by the depositor; [ ] = remark or other dose. Compounds with a hit are over-represented: about 0.45% of the library has one in this group of screens. Calls come from the whole dose curve. % is set by controls: 0 for no effect and ±100 for the full control effect; potency is the fitted concentration of half-maximal effect.

What do the screens show for `CCc1ccccc1NC(=O)CNC(=O)c1cc2ccc(F)cc2nc1C`?
FMDV Renilla: -17%; FMDV antiviral: -7%

How did COc1ccc(CNC(=O)c2nc(-c3ccccc3)oc2C)cc1OC do in these assays?
FMDV Renilla: 18µM*; FMDV antiviral: inconclusive

What do the screens show for `C(#CCN1CCN(CC#CCOCCOCc2ccccc2)CC1)COCCOCc1ccccc1`?
FMDV Renilla: 5µM*; FMDV antiviral: 4.5µM*

Results for Cc1nc(-c2c[nH]c3ccccc23)c(C)s1 ?
FMDV Renilla: inconclusive; FMDV antiviral: 10%

How did CCCC/C(=N/NC(=S)Nc1cccc(C)c1)c1ccccc1 do in these assays?
FMDV Renilla: 0%; FMDV antiviral: 5%

What do the screens show for `CCOc1ccc2nc(N(Cc3cccnc3)C(=O)c3cccs3)sc2c1`?
FMDV Renilla: 4%; FMDV antiviral: 55%

Results for COc1ccc2ccc(OC(=O)CCNC(=O)C(C)(C)C)cc2c1 ?
FMDV Renilla: -5%; FMDV antiviral: 30%

What do the screens show for `Cc1ccc(S(=O)(=O)N2CCOCC2)cc1NC(=O)COC(=O)c1ccccc1C(F)(F)F`?
FMDV Renilla: -8%; FMDV antiviral: -11%

How did COc1ccc(-c2onc(C)c2C)cc1S(=O)(=O)N(C)Cc1ccco1 do in these assays?
FMDV Renilla: inconclusive; FMDV antiviral: 32µM*

How did COc1cc(OC)c(NC(=O)NCc2ccc3c(c2)CCN3C(C)=O)cc1Cl do in these assays?
FMDV Renilla: -4%; FMDV antiviral: -9%

Results for CC(SC(=S)N(C)C)C(=O)NC(C)c1ccc(F)cc1 (stereo not given) ?
FMDV Renilla: 13%; FMDV antiviral: 1%

What do the screens show for `Cc1cc(C)c(NC(=O)Cc2c[nH]c3ccccc23)c(Cl)c1`?
FMDV Renilla: 9%; FMDV antiviral: 0%

How did CCOC(=O)c1ccc(NCc2ccc(Cl)cc2Cl)cc1 do in these assays?
FMDV Renilla: 5%; FMDV antiviral: 24%

How did O=C(COc1ccc2c(-c3ccc(F)cc3)noc2c1)OCc1ccccc1 do in these assays?
FMDV Renilla: 1%; FMDV antiviral: 2.8µM*

Results for CNC(=O)c1ccc2c(c1)NC(=O)CCS2 ?
FMDV Renilla: -1%[1.06 µM]; FMDV antiviral: 9%

What do the screens show for `CCCNc1nc(-c2ccc(NC(C)=O)cc2F)cs1`?
FMDV Renilla: 14%; FMDV antiviral: 0%

What do the screens show for `Cc1cc(=O)oc2cc(NC(=O)Cc3ccccc3F)ccc12`?
FMDV Renilla: 15%; FMDV antiviral: 135%

How did COc1cc(CNCC2CCNCC2)ccc1OCc1ccccc1Cl do in these assays?
FMDV Renilla: 35µM*; FMDV antiviral: inconclusive

Results for Cc1cc(C(O)(C(F)(F)F)C(F)(F)F)cc(C)c1OC(=O)c1ccccc1F ?
FMDV Renilla: -30%; FMDV antiviral: 44%

How did O=C(/C=C/c1ccc2ccccc2c1)c1ccc(F)cc1F do in these assays?
FMDV Renilla: -10%[1.06 µM]; FMDV antiviral: 78%

Results for Clc1ccc(-c2ccc(CNCC3CCNCC3)o2)c(Cl)c1 ?
FMDV Renilla: 28µM*; FMDV antiviral: inconclusive

What do the screens show for `N#Cc1nc(-c2ccco2)oc1N1CCN(C(=O)CNC(c2ccccc2)c2ccccc2)CC1`?
FMDV Renilla: 10µM*; FMDV antiviral: inconclusive

What do the screens show for `O=S1(=O)C=CC2ON=C(c3c(Cl)cccc3Cl)C21` (stereo not given)?
FMDV Renilla: 32µM*; FMDV antiviral: inconclusive

What do the screens show for `CCCCOc1ccc(C(=O)C(CCC(CNC(C)(C)C)C(=O)c2ccc(OCCCC)cc2)CNC(C)(C)C)cc1` (stereo not given)?
FMDV Renilla: 28µM*; FMDV antiviral: inconclusive

What do the screens show for `CC(C)NS(=O)(=O)c1ccc(Cl)c(C(=O)NCc2ccc(-c3nc4ccccc4s3)o2)c1`?
FMDV Renilla: 14µM*; FMDV antiviral: inconclusive

What do the screens show for `CCCCc1nc(NCc2ccncc2)c(C#N)c2c1CCCC2`?
FMDV Renilla: 0%; FMDV antiviral: inconclusive

Results for CCN(CC)S(=O)(=O)NCc1ccnc(N2CCN(c3ccc(F)cc3)CC2)c1 ?
FMDV Renilla: 10µM*; FMDV antiviral: inconclusive

What do the screens show for `Cc1ccc(S(=O)(=O)N2CCc3cc(C(=O)Nc4ccc(C(F)(F)F)cc4)ccc32)cc1`?
FMDV Renilla: 136%; FMDV antiviral: 2%

What do the screens show for `CCCc1nc(Cn2cnc3c2c(=O)n(C)c(=O)n3C)cs1`?
FMDV Renilla: 10µM*; FMDV antiviral: 10µM*

Results for O=C(CSc1nncn1-c1ccccc1)Nc1cccc(S(=O)(=O)N2CCCCC2)c1 ?
FMDV Renilla: 18%; FMDV antiviral: 15%

Results for COc1ccc(C(=O)Nc2ccc(NS(=O)(=O)c3ccc4c(c3)OCCCO4)cc2)cc1 ?
FMDV Renilla: 215%; FMDV antiviral: 39%

What do the screens show for `COc1cc(CNCc2ccco2)ccc1OCc1ccccc1C`?
FMDV Renilla: 2%; FMDV antiviral: 0%

Results for Cc1ccc(Cl)cc1-n1nnc(-c2nsc(NC(=O)c3ccccc3Cl)n2)c1C ?
FMDV Renilla: -15%; FMDV antiviral: 111%

What do the screens show for `COc1ccc2cc(/C=C(/C#N)c3nc4ccccc4[nH]3)ccc2c1`?
FMDV Renilla: 10µM*; FMDV antiviral: 225%

Results for Cc1ccc(C)c(NC(=O)c2cc3c(s2)CCC3)c1 ?
FMDV Renilla: -4%; FMDV antiviral: 0%

Results for CSc1nnnn1-c1c(C)n(C)n(-c2ccccc2)c1=O ?
FMDV Renilla: -5%; FMDV antiviral: 3%

What do the screens show for `CC(=O)c1cccc(NC(=O)Nc2cccc(Br)c2)c1`?
FMDV Renilla: 2%; FMDV antiviral: 11%

Results for O=C(Nc1cccc(Br)c1)Nc1ccc2c(c1)N(C(=O)c1ccccc1)CC2 ?
FMDV Renilla: 14µM*; FMDV antiviral: inconclusive

How did CC(C)CCNC(=O)CC(c1ccc(F)cc1)N1Cc2ccccc2C1=O (stereo not given) do in these assays?
FMDV Renilla: 92%; FMDV antiviral: 55%

Results for Cc1ccc(Nc2nc3ccccc3nc2NS(=O)(=O)c2ccc(F)cc2)cc1 ?
FMDV Renilla: 63%; FMDV antiviral: 12%

Results for O=C(Nc1ccccc1-c1nc2ccccc2s1)c1ccc(F)cc1 ?
FMDV Renilla: -9%; FMDV antiviral: -13%

How did COC(=O)c1ccc(NC(=O)C2=Cc3ccccc3OC=C2)cc1 do in these assays?
FMDV Renilla: -1%; FMDV antiviral: 15%

How did CC(NC(=O)c1nn(C)c(=O)c2ccccc12)c1ccccc1 (stereo not given) do in these assays?
FMDV Renilla: 6%; FMDV antiviral: 8%

What do the screens show for `Cc1ccc2c(C=O)c(C)[nH]c2c1`?
FMDV Renilla: 30%; FMDV antiviral: 0%

What do the screens show for `Clc1nnc(-c2ccccc2)n1C1CC1`?
FMDV Renilla: -14%; FMDV antiviral: -7%

What do the screens show for `O=C(C1CCC(CNS(=O)(=O)c2ccc(Br)s2)CC1)N1CCN(c2ccc(F)cc2)CC1` (stereo not given)?
FMDV Renilla: 6.3µM*; FMDV antiviral: inconclusive

How did CCN(CC)CCNC(=O)c1cc(C)nc2c(C)cccc12 do in these assays?
FMDV Renilla: -22%; FMDV antiviral: -17%

Results for CCS(=O)(=O)c1ccccc1C(=O)N1CCN(c2nc3ccccc3s2)CC1 ?
FMDV Renilla: -4%; FMDV antiviral: 11µM*

How did O=C(O)c1ccc(/C=C/c2nc3cc(Cl)ccc3o2)cc1 do in these assays?
FMDV Renilla: 4%; FMDV antiviral: 67%

What do the screens show for `Cc1ccc(-c2nc(SCC(=O)N3CCCC3c3ccc4c(c3)OCCO4)n[nH]2)cc1` (stereo not given)?
FMDV Renilla: 20µM*; FMDV antiviral: inconclusive

Screening data from PubChem BioAssay.
